# Source: ChEMBL document CHEMBL1961873, “Compounds: GSK PKIS; Assays: Nanosyn kinase panel” (2012)
# “And” between values parts separate entries of the source, which are not always exact repeats. Equal values may be shown once.
# Biological target: Mast/stem cell growth factor receptor Kit (Homo sapiens) (UniProt P10721)
# Details: at 0.1 µM
# 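Note: values are mean inhibition of KIT, from the GSK PKIS dataset.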
# Mast/stem cell growth factor receptor Kit (Homo sapiens), sequence (P10721 whole entry): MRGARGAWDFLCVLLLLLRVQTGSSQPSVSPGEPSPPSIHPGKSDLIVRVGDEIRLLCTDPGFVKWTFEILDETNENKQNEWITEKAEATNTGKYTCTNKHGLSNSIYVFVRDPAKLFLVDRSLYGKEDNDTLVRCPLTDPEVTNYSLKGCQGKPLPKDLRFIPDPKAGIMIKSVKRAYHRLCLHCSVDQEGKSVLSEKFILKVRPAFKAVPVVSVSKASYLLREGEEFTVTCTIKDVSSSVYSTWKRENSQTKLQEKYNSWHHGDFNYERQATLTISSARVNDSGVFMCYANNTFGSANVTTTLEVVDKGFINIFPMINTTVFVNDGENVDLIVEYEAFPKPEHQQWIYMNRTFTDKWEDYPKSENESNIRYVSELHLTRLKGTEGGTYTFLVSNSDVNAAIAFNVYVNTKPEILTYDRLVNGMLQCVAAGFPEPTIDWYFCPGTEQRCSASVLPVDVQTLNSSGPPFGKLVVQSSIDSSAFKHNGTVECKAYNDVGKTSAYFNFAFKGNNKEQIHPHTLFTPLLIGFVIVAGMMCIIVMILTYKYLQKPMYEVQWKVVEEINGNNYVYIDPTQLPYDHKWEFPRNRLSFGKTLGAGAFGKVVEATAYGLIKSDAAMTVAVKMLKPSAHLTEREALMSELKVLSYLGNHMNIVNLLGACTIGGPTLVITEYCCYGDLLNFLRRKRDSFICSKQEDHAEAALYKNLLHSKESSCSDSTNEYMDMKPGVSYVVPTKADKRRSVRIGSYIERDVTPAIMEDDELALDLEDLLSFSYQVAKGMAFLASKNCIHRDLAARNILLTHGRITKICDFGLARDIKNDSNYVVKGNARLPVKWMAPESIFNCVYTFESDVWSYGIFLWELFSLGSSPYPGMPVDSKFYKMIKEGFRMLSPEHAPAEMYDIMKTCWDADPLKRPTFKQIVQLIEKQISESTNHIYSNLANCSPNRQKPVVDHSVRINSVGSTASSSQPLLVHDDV
row,Compound,inhibition
1,O=C(O[C@H]1CN[C@H](C#Cc2cc3ncnc(Nc4ccc5c(cnn5Cc5ccccc5)c4)c3s2)C1)N1CCOCC1,-3.59%
2,COc1ccc(Nc2ncc(-c3ccccc3)o2)cc1OC,79.1%
3,COc1cc(N2CCN(C(C)C)CC2)ccc1Nc1nc(Nc2cccc(F)c2C(=O)O)c2cc[nH]c2n1,2.86%
4,COc1ccccc1-c1cc(/C=C2\C(=O)Nc3ncc(Br)cc32)cc(Br)c1O,8.06%
5,FC(F)(F)CNc1nccc(-c2cnn3ncccc23)n1,2.28%
6,CN1CCC(n2cnc(-c3ccc(F)cc3)c2-c2ccnc(NCCO)n2)CC1,4.45%
7,CS(=O)(=O)CCNCc1ccc(-c2ccc3ncnc(Nc4ccc(OCc5cccc(C(F)(F)F)c5)cc4)c3c2)o1,4.53%
8,COc1c(C(N)=O)cc(-c2ccc(Cl)cc2)cc1-c1ccc(S(N)(=O)=O)cc1,6.94%
9,Cc1nnc(-c2cccc(-c3ccc(C(=O)NCC4CC4)cc3)c2)o1,7.19%
10,O=C(O[C@H]1CN[C@H](C#Cc2cc3ncnc(Nc4ccc5c(ccn5Cc5cc(F)ccc5F)c4)c3s2)C1)N1CCOCC1,2.29%
11,CS(=O)(=O)Nc1ccc(-c2ccc3c(NC(=O)C4CC4)n[nH]c3c2)cc1,1.72%
12,CN1CCC(C(=O)Nc2n[nH]c3nc(-c4ccc(O)cc4)c(Br)cc23)CC1,3.81% and 2.92%
13,O=C(O[C@H]1CN[C@H](C#Cc2cc3ncnc(Nc4ccc(OCc5cccc(F)c5)c(Cl)c4)c3s2)C1)N1CCOCC1,5.01%
14,CCCNc1cccc(-n2ncc3c(N/N=C/c4ccncc4)ncnc32)c1,2.4%
15,COc1cccc(Nc2nccc(-c3cnn4ncccc34)n2)c1,89.5%
16,N#Cc1ccc2c(-c3ccnc(NC4CC4)n3)c(-c3ccc(F)cc3)nn2c1,3.02%

row,Compound,inhibition
1,CNC(=O)c1ncccc1Nc1nc(Nc2cc3c(cc2OC)CCCN3C(=O)CN(C)C)nc2[nH]ccc12,5.24%
2,CC1(C)CC(n2cnc(-c3ccc(F)cc3)c2-c2ccnc(N)n2)CC(C)(C)N1,-0.71%
3,COc1ccc2ncn(-c3cc(O[C@H](C)c4ccccc4C(F)(F)F)c(C(N)=O)s3)c2c1,-1.6%
4,CC(C)c1ccc(-c2cc(-c3c[nH]nc3-c3ccccn3)ccn2)cc1,0.6%
5,CN1CCN(Cc2ccc(-c3cc4ncnc(Nc5ccc(OCc6cccc(F)c6)c(Cl)c5)c4s3)o2)CC1,3.38% and 6.79%
6,NS(=O)(=O)c1ccc(N/N=C2\C(=O)Nc3cccc(CCc4ccncc4)c32)cc1,27%
7,N#Cc1cccc(Nc2ncc(-c3ccccc3)o2)c1,19.9%
8,CNC(=O)c1cncc(/C=C/c2ccccc2C)c1,5.02%
9,Nc1ncnc2occ(-c3ccc(NC(=O)Nc4cc(C(F)(F)F)ccc4F)cc3)c12,90.2% and 85.7%
10,Cc1cc(O)cc(C)c1/C=C/c1cncc(C(=O)OC(C)(C)C)c1,38.3%
11,COc1ccc(-c2nn3ncccc3c2-c2ccnc(Nc3ccc(F)c(F)c3)n2)cc1,7.56%
12,O=C(Nc1n[nH]c2nnc(-c3cccnc3)cc12)C1CC1,1.26%
13,c1ccc(-c2n[nH]cc2-c2ccnc(-c3ccc(OCCn4ccnc4)cc3)c2)nc1,1.62%
14,CS(=O)(=O)Nc1ccc(-c2cc(-c3ccccc3)cc(C(N)=O)c2N)cc1,3.8%
15,OCCCNc1nccc(-c2c(-c3ccc(F)cc3)nn3cc(C(F)(F)F)ccc23)n1,3.28%
